# Key:
# Assay in all cases: DAPPL (digital affinity profiling via proximity ligation, sequencing); 10 mM Tris-HCl pH 7.5, 50 mM NaCl, 1 mM DTT, 4% glycerol, room temperature, 30 min; GST-TFs on glutathione beads, 16-mer random dsDNA library, 0.1% formaldehyde crosslink after washing; high values mean tight binding
# Settings in all cases: protein: recombinant; tags: N-terminal GST; dsDNA, one strand shown
# ETV1 = ETV1 (Homo sapiens, UniProt P50549 1-477)
# How it was run: (§1)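 Binding signal is defined as a hexamer's read frequency for one factor over its frequency for the tag-only sample. To obtain reads, GST-fused human transcription factors were expressed in yeast, captured on glutathione beads, barcoded with DNA and pooled with that sample. Pools met 200 nmole of a 16-mer random double-stranded DNA library in Tris/NaCl/DTT/glycerol buffer for 30 min at room temperature before washing, 0.1% formaldehyde crosslinking, proximity ligation (BsaI/T4 ligase, 1 h, 37 °C), PCR and Illumina NextSeq500 sequencing.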
# ERF = molecular target: T1, ERF (Homo sapiens, UniProt P50548 1-548)
# T1 sequence: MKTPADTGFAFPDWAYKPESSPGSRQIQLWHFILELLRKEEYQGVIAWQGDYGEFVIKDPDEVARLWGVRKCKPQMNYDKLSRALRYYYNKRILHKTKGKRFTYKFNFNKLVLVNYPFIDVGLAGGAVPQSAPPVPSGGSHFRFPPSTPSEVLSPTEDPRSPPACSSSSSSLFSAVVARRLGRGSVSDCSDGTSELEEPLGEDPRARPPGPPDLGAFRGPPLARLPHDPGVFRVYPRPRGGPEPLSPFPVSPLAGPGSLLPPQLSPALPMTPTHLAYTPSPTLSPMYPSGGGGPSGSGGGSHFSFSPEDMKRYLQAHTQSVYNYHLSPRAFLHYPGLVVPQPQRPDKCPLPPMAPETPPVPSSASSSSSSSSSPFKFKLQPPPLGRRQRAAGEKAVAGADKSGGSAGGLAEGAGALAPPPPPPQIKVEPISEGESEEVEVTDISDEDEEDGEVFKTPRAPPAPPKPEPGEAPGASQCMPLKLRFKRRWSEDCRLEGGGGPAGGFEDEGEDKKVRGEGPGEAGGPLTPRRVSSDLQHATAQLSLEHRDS
# How it was run: as §1
# ETV3L = molecular target: T2, ETV3L (Homo sapiens, UniProt Q6ZN32 1-361)
# T2 sequence: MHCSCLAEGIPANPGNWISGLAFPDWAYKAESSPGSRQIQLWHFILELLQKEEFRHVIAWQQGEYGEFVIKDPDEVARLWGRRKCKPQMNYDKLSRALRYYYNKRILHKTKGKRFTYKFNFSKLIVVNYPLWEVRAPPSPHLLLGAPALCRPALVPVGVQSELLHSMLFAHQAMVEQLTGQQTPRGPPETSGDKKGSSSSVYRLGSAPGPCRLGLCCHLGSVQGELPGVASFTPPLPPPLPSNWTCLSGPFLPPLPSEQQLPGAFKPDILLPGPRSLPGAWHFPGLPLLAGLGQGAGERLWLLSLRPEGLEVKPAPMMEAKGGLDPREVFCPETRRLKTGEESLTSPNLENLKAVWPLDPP
# How it was run: as §1
# ETS2 = molecular target: T3, ETS2 (Homo sapiens, UniProt P15036 1-469)
# T3 sequence: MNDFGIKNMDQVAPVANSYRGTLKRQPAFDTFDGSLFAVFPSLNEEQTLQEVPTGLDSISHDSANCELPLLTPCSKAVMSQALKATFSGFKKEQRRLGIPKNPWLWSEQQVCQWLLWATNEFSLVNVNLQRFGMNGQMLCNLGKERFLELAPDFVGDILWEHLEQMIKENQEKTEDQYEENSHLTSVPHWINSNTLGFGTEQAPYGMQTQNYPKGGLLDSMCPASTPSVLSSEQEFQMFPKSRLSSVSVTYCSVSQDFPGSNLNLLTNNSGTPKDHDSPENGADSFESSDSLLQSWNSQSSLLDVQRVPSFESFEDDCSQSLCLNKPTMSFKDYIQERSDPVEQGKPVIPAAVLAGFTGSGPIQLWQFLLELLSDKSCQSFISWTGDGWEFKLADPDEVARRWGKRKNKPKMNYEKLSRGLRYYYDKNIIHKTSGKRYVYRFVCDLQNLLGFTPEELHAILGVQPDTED
# How it was run: as §1
# SPDEF = molecular target: T4, SPDEF (Homo sapiens, UniProt O95238 1-335)
# T4 sequence: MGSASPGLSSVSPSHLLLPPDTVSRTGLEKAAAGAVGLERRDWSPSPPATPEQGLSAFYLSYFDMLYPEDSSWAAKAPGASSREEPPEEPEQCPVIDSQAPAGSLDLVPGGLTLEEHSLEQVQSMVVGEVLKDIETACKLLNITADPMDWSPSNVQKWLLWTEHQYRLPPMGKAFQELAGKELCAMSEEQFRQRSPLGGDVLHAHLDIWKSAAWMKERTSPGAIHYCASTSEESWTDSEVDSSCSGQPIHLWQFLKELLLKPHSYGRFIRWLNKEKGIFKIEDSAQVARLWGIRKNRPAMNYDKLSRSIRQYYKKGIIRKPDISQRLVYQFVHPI
# How it was run: as §1
# ETV7 = molecular target: T5, ETV7 (Homo sapiens, UniProt Q9Y603 1-341)
# T5 sequence: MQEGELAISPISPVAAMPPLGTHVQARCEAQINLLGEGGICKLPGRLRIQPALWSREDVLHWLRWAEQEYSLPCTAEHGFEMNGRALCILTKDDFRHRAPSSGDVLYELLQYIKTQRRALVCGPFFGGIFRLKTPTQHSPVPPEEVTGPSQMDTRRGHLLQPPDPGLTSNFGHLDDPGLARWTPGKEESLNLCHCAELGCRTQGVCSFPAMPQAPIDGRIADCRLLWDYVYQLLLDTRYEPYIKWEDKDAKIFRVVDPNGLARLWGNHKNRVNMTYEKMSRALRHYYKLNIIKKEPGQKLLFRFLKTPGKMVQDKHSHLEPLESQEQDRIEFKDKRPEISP
# How it was run: as §1
# ELF5 = molecular target: T6, ELF5 (Homo sapiens, UniProt Q9UKW6-2 1-255)
# T6 sequence: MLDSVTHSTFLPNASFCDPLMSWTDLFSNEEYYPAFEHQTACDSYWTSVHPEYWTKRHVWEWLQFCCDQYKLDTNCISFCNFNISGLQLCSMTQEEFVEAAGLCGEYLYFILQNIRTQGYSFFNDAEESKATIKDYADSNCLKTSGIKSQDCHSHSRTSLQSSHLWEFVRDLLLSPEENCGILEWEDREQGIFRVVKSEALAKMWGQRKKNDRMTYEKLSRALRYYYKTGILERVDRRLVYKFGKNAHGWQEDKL
# How it was run: as §1
# ETV3 = molecular target: T7, ETV3 (Homo sapiens, UniProt P41162-2 1-143)
# T7 sequence: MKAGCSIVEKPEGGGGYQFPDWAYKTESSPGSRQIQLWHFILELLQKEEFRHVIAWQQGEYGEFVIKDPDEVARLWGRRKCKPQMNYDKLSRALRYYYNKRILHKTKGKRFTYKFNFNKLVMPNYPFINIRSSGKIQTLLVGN
# How it was run: as §1
# ETV6 = ETV6 (Homo sapiens, UniProt P41212 1-452)
# Chain of ETV6 (P41212 whole entry): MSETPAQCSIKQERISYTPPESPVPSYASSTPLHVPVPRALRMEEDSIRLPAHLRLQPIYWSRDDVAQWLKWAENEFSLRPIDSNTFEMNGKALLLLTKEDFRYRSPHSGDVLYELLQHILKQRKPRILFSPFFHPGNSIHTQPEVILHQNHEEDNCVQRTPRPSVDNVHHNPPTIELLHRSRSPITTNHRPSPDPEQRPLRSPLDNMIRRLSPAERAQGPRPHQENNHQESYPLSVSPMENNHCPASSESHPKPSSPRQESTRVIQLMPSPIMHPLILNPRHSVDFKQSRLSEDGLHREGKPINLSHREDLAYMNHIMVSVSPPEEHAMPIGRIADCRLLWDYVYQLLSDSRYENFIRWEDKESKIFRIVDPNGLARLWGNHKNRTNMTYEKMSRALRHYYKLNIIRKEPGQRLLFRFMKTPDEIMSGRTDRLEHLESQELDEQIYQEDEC
# How it was run: as §1
# Chain of ETV1 (P50549 whole entry, the tested form may be a part): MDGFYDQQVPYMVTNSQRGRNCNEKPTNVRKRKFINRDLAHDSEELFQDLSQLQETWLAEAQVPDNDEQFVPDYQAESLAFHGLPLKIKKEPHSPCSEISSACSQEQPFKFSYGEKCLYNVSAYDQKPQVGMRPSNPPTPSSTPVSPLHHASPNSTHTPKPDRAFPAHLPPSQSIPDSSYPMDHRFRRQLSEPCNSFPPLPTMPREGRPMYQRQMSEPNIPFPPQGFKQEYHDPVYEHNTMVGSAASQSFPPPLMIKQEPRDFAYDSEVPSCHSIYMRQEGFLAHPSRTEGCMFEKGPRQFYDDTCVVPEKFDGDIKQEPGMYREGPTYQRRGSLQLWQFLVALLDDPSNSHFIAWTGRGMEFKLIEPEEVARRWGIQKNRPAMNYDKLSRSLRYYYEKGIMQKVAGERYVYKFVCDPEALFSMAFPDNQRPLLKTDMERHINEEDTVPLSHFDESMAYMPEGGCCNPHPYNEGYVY
sequence,measurement,setting,value
CGCCTT,binding signal,ETV1,"1.38 fold enrichment (6-mer frequency, TF over GST control)"
same,binding signal,ERF,"1.35 fold enrichment (6-mer frequency, TF over GST control)"
same,binding signal,ETV3L,"1.29 fold enrichment (6-mer frequency, TF over GST control)"
same,binding signal,ETS2,"1.3 fold enrichment (6-mer frequency, TF over GST control)"
same,binding signal,SPDEF,"1.3 fold enrichment (6-mer frequency, TF over GST control)"
same,binding signal,ETV7,"1.34 fold enrichment (6-mer frequency, TF over GST control)"
same,binding signal,ELF5,"1.52 fold enrichment (6-mer frequency, TF over GST control)"
same,binding signal,ETV3,"1.45 fold enrichment (6-mer frequency, TF over GST control)"
same,binding signal,ETV6,"1.52 fold enrichment (6-mer frequency, TF over GST control)"
